From the supplement of paper PMC11732987, “Enantioselective OTUD7B fragment discovery through chemoproteomics screening and high-throughput optimisation” (Communications Chemistry, 2025)

Assays:
Assay in all cases: log2 ratio of Biotin-Ahx-Ub-VS probe labelling (fragment/DMSO); higher = less target engagement (more negative = stronger competition), active = hit call of the paper (q ≤ 0.05, log2 ratio ≤ -1)
Conditions in all cases: compound concentration: 200 uM; treatment time: 3 h
ALG13 = target: T1, ALG13 (UniProt Q9NP73)
T1 sequence (whole entry): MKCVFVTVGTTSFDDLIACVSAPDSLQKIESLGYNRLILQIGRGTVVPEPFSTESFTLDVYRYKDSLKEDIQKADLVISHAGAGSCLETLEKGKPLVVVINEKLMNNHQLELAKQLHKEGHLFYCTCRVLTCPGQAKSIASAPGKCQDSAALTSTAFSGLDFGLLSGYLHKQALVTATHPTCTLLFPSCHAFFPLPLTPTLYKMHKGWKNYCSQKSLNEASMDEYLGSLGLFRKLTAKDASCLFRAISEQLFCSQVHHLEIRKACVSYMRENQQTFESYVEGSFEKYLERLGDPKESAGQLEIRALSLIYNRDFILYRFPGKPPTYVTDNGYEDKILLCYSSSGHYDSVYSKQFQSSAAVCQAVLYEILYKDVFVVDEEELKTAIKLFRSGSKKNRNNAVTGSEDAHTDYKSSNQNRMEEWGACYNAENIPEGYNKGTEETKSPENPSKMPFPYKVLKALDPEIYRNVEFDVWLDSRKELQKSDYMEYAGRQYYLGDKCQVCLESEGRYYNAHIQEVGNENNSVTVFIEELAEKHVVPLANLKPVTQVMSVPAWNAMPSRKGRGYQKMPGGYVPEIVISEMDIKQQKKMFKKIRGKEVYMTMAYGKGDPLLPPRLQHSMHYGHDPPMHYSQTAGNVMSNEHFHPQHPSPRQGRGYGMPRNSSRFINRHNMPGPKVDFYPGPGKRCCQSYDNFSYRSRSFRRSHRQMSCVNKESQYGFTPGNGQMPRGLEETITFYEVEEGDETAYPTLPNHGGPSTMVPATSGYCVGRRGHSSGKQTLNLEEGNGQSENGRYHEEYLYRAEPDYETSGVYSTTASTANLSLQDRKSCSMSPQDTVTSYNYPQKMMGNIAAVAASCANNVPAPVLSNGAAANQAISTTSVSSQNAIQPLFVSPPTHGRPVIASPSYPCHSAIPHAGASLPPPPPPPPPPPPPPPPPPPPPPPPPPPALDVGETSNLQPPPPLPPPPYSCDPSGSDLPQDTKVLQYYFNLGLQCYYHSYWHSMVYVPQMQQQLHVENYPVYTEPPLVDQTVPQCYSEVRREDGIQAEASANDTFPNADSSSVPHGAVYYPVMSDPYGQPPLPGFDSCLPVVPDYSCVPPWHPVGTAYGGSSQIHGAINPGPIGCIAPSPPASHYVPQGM
Procedure, shortened: (§1)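 Using Biotin-Ahx-Ub-VS at 0.5 µM final for 1 h, DUBs were labelled in HEK293T lysate (495 µg per sample) that had first been treated in triplicate with fragment at 200 µM or vehicle for 3 h. NeutrAvidin enrichment, LysC and trypsin digestion and diaPASEF LC-MS/MS followed. Spectronaut label-free quantities were global-median-normalised. Values are average log2 fragment/vehicle ratios by unpaired t-test, using proteins with ≥2 unique peptides.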

ATXN3 = ATXN3 (UniProt P54252)
Procedure, shortened: as §1

BAP1 = target: T2, BAP1 (UniProt Q92560)
T2 sequence (whole entry): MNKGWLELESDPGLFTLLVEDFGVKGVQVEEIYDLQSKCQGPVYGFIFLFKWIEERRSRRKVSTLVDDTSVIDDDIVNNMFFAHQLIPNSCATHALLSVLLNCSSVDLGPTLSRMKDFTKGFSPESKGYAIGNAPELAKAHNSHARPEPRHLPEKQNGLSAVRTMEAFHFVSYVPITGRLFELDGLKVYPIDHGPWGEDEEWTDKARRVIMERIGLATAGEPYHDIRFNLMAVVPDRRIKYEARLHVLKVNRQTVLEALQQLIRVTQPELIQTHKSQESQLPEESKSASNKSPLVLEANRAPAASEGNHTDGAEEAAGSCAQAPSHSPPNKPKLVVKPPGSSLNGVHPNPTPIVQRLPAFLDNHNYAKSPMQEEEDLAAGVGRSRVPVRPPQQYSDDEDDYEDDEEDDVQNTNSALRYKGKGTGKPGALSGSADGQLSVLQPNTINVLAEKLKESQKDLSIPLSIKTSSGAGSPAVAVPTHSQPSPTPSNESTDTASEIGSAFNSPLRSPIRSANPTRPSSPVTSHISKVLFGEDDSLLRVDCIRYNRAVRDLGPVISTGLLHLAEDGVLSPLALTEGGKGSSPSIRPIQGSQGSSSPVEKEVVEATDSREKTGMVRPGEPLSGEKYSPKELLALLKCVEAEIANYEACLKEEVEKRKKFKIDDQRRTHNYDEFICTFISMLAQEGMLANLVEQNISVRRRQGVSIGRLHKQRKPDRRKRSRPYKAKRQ
Procedure, shortened: as §1

EIF3F = EIF3F (UniProt O00303)
Procedure, shortened: as §1

EIF3H = EIF3H (UniProt O15372)
Procedure, shortened: as §1

FAM105A = target: T3, FAM105A (UniProt Q9NUU6)
T3 sequence (whole entry): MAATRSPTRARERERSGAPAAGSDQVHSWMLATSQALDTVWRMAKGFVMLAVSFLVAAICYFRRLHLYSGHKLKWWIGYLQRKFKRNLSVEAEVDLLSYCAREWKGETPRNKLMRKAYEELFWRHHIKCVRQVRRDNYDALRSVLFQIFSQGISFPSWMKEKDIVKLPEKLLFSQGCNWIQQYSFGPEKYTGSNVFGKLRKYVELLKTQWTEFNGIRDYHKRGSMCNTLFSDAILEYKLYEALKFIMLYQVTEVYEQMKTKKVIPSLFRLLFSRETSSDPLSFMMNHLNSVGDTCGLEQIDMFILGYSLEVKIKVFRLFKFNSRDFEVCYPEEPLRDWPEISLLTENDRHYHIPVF
Procedure, shortened: as §1

OTUB1 = OTUB1 (UniProt Q96FW1)
Procedure, shortened: as §1

OTUD4 = target: T4, OTUD4 (UniProt Q01804)
T4 sequence (whole entry): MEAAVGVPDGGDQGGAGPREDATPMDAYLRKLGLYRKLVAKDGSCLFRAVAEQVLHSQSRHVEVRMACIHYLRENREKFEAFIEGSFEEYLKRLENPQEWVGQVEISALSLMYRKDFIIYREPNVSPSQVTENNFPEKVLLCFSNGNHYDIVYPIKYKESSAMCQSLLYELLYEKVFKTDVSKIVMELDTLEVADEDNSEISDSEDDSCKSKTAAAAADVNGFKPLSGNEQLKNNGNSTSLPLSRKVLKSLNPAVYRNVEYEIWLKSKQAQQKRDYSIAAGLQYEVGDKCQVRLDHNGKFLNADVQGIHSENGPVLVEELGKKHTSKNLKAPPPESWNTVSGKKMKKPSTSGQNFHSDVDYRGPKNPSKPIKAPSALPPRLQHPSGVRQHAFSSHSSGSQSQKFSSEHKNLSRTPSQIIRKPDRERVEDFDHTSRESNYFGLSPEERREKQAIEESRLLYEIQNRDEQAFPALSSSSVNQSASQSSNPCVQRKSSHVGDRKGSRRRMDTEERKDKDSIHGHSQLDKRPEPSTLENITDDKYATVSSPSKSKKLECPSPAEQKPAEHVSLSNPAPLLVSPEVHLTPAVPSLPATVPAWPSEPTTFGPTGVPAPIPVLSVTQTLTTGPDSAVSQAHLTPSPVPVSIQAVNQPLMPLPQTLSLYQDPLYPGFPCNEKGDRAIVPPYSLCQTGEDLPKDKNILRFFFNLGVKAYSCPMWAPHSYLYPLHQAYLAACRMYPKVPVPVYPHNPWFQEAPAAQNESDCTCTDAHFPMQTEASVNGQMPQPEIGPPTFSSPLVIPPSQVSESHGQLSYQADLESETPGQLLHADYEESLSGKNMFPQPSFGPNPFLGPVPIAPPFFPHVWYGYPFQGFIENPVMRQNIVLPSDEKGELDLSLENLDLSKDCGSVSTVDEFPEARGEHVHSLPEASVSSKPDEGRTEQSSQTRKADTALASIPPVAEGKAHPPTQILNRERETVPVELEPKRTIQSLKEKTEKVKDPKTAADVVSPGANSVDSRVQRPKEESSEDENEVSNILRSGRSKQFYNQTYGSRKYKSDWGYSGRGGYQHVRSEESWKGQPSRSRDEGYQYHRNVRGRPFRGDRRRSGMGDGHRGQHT
Procedure, shortened: as §1

OTUD5 = target: T5, OTUD5 (UniProt Q96G74)
T5 sequence (whole entry): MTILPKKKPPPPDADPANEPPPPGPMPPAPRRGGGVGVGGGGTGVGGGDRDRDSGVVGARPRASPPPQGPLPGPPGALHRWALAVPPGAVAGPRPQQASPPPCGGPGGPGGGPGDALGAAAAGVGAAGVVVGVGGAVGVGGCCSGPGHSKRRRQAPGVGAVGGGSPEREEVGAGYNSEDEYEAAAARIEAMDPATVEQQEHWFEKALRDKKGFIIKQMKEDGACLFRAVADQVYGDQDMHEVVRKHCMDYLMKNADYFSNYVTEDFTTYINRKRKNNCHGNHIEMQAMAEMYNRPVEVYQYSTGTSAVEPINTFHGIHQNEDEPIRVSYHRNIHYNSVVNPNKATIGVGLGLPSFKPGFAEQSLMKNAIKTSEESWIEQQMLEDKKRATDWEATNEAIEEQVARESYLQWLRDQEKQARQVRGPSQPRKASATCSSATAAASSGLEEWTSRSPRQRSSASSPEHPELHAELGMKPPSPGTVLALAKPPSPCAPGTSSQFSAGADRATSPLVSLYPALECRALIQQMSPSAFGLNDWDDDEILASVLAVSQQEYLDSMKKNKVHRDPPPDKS
Procedure, shortened: as §1

Measured: log2 ratio of Biotin-Ahx-Ub-VS probe labelling

Chain of EIF3F (O00303 whole entry): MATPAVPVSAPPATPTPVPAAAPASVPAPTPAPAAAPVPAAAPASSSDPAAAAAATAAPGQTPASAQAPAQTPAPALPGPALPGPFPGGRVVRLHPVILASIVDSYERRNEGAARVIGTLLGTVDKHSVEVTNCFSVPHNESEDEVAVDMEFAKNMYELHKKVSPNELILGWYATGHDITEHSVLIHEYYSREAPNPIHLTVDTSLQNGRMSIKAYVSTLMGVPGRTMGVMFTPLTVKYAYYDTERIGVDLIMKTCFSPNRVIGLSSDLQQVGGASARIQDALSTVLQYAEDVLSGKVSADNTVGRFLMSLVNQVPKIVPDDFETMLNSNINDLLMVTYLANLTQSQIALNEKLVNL
Chain of OTUB1 (Q96FW1 whole entry): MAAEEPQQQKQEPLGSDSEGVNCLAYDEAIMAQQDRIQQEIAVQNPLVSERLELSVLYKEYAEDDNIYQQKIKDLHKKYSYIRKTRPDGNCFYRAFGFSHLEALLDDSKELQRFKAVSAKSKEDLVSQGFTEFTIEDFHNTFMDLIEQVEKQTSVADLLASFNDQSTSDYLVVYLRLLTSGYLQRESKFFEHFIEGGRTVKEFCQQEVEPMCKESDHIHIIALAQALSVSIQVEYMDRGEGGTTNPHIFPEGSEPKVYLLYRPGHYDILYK
Chain of EIF3H (O15372 whole entry): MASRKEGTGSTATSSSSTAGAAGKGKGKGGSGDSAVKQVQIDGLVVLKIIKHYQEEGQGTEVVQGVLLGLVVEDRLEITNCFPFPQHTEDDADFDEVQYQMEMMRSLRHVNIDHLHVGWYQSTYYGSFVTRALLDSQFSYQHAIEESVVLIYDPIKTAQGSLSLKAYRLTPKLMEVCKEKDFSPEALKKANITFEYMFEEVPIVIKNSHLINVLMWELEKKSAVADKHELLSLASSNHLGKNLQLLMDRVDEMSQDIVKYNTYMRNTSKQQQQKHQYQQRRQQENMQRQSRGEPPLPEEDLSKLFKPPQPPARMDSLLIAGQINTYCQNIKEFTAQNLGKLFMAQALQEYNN
Chain of ATXN3 (P54252 whole entry): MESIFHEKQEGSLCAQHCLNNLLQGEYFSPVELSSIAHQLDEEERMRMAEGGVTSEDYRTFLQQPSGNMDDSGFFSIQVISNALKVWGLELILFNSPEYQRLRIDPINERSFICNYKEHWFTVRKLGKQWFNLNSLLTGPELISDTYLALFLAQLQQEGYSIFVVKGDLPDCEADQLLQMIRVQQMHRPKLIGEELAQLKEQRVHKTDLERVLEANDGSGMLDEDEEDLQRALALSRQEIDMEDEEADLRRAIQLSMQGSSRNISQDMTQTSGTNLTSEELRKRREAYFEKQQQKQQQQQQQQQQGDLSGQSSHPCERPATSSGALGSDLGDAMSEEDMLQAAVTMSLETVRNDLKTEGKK

CN1c2ccccc2C(NC(=O)CCl)CS1(=O)=O (centres undefined)
inactive: ALG13 -0.325 | ATXN3 -0.142 | EIF3F -0.327 | EIF3H 0.0135 | FAM105A 0.147 | OTUB1 -0.0194 | OTUD5 -0.14
active: BAP1 -2.33 | OTUD4 -1.65
